Laboratory results: PubChem BioAssay (NCATS)
Inconclusive results are not listed. The source made the active and inactive calls. The call rests on the fitted dose curve; in most records, active means well fitted inhibition curve with a large enough effect; inconclusive means small, poorly fitted or top-dose-only effect; inactive means flat fitted curve, though single readings scatter.

The compounds below were run on Zika virus NS2B-NS3 protease (assay: Primary screen GU AMC qHTS for Zika virus inhibitors (AID 1347154; further: nearly all actives have a fitted effect of over 70% in size;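 on activity change, negative = inhibition: 0% = no-inhibitor control and -100% = no-enzyme control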)). Details: Zika NS2B-NS3 unlinked protease, AMC fluorogenic substrate; series mostly up to 54.1 µM; activity change, negative = inhibition: at the top concentration.
Method in brief: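 Unlinked Zika NS2B hydrophilic domain–NS3 protease complex at 25 nM in 10 mM Tris-HCl pH 8.0, 0.01% Tween 20, with an AMC peptide substrate. Fluorescence change (340/450 nm) over 15 min at room temperature, normalized to controls, fitted to 4-parameter Hill.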
Potency means the concentration at half of the fitted maximal effect.

| Compound | activity change, negative = inhibition | Potency |
| --- | --- | --- |
| CN(C)CCN(C)C(=O)c1ccc(NC(=O)Nc2ccc(-c3nc(N4CCOCC4)c4ccn(CC(F)(F)F)c4n3)cc2)cc1 | 7.13% (inactive) | – |
| C[C@]12C=CC(=O)C=C1CC[C@@H]1[C@@H]2[C@@H](O)C[C@@]2(C)[C@@H]1CC[C@]2(O)C(=O)CO | 6.13% (inactive) | – |
| O=c1[nH]c(=O)n([C@H]2C[C@@H](O)[C@@H](CO)O2)cc1C(F)(F)F | -1.08% (inactive) | – |
| OC[C@H]1O[C@@H](O[C@H]2[C@@H](O)[C@@](O)(CO)O[C@@H]2CO)[C@H](O)[C@@H](O)[C@@H]1O | -1.02% (inactive) | – |
| COc1cc(CNC(=O)CCCCC=CC(C)C)ccc1O | -17.1% (inactive) | – |
| COc1ccc2cc1Oc1ccc(cc1)C[C@H]1c3cc(c(OC)cc3CCN1C)Oc1c(OC)c(OC)cc3c1[C@H](C2)N(C)CC3 | – | inactive |
| COc1cc2c(cc1OC)[C@@H]1Cc3ccc(OC)c(OC)c3CN1CC2 | 0.149% (inactive) | – |
| CCOC(=O)[C@H]1O[C@H]1C(=O)N[C@@H](CC(C)C)C(=O)NCCC(C)C | -2.43% (inactive) | – |
| CC(C)C[C@@H](C(=O)N[C@H](C(=O)OC1CCCC1)c1ccccc1)[C@H](O)C(=O)NO | -15.4% (inactive) | – |
| CC(C)CN(C[C@H](O)[C@H](Cc1ccccc1)NC(=O)O[C@H]1CCOC1)S(=O)(=O)c1ccc(N)cc1 | -6.29% (inactive) | – |
| CSc1cccc(Nc2ncc3cc(-c4c(Cl)cccc4Cl)c(=O)n(C)c3n2)c1 | 2.96% (inactive) | – |
| CC[C@]1(O)C[C@H]2CN(CCC3=c4ccccc4=N[C]3[C@@](C(=O)OC)(c3cc4c(cc3OC)N(C)[C@H]3[C@@](O)(C(N)=O)[C@H](O)[C@]5(CC)C=CCN6CC[C@]43[C@@H]65)C2)C1 | 5.42% (inactive) | – |
| CCOC(=O)[C@@H](N)CCC(=O)N[C@@H](CSCc1ccccc1)C(=O)N[C@@H](C(=O)OCC)c1ccccc1 | 2.48% (inactive) | – |
| CNc1nc(-c2ccc3c(N)n[nH]c3c2)cc(N2C[C@@H](C(=O)NC3CCCCC3)CC[C@@H]2C)n1 | -4.38% (inactive) | – |
| CON(C)C(=O)N1N=C(c2cc(F)ccc2F)S[C@]1(CCCN)c1ccccc1 | 21.6% (inactive) | – |
| CCc1cc(-c2n[nH]c(C)c2-c2ccc3c(c2)OCCO3)c(O)cc1O | -7.55% (inactive) | – |
| CCC[C@@H](NC(=O)[C@@H]1[C@H]2CCC[C@@H]2CN1C(=O)[C@@H](NC(=O)[C@@H](NC(=O)c1cnccn1)C1CCCCC1)C(C)(C)C)C(=O)C(=O)NC1CC1 | -0.0698% (inactive) | – |

| Compound | activity change, negative = inhibition | Potency |
| --- | --- | --- |
| CC1C(=O)OC2C(O)C34C5CC(C(C)(C)C)C36C(OC(=O)C6O)OC4(C(=O)O5)C12O (stereo not drawn) | 26.6% (inactive) | – |
| CC[C@H](NC(=O)[C@H](C)NC)C(=O)N1C[C@@H](O)C[C@H]1Cc1c(-c2[nH]c3cc(F)ccc3c2C[C@H]2C[C@H](O)CN2C(=O)[C@H](CC)NC(=O)[C@H](C)NC)[nH]c2cc(F)ccc12 | – | 17.1 µM (active) |
| CC(O)=C(C#N)C(=O)Nc1ccc(C(F)(F)F)cc1 | -12.8% (inactive) | – |
| COc1ccc(-c2cc(=O)c3c(O)cc(O[C@@H]4O[C@H](CO[C@@H]5O[C@@H](C)[C@H](O)[C@@H](O)[C@@H]5O)[C@@H](O)[C@H](O)[C@@H]4O)cc3o2)cc1O | 6.81% (inactive) | – |
| CN(C)CCOc1ccc(C(=C(CCCl)c2ccccc2)c2ccccc2)cc1 | 2.7% (inactive) | – |
| CCC(=C(CC)c1ccc(O)cc1)c1ccc(O)cc1 | -11.7% (inactive) | – |
| Oc1cc(O)cc(C=Cc2ccc(O)c(O)c2)c1 | – | 13.6 µM (active) |
| CCC=CC[C@H]1C(=O)CC[C@@H]1CC(=O)OC | 22.5% (inactive) | – |
| COc1ccc(CCN(C)CCCOc2ccc(S(=O)(=O)c3[nH]c4ccccc4c3C(C)C)cc2)cc1OC | 2.04% (inactive) | – |
| COc1cc([C@@H]2c3cc4c(cc3[C@@H](O[C@@H]3O[C@@H]5CO[C@@H](C)O[C@@H]5[C@H](O)[C@@H]3O)[C@H]3COC(=O)[C@H]23)OCO4)cc(OC)c1O | 14% (inactive) | – |
| Cc1nn(Cc2ccccc2Cl)c(C)c1CN(C)CC(O)COc1ccc(Cl)cc1 (stereo not drawn) | -7.99% (inactive) | – |
| CCC(=C(c1ccc(O)cc1)c1ccc(OCCNC)cc1)c1ccccc1 | 8.17% (inactive) | – |
| CN1CC(=O)N2C(Cc3c([nH]c4ccccc34)[C@H]2c2ccc3c(c2)OCO3)C1=O (stereo partly drawn) | -11.5% (inactive) | – |
| C[C@@H](O)[C@H]1C(=O)N2C(C(=O)OCOC(=O)C(C)(C)C)=C(SC3CN(C4=NCCS4)C3)[C@H](C)[C@H]12 | 1.47% (inactive) | – |
| CC(=O)O[C@]1(C(C)=O)CC[C@H]2[C@@H]3C=C(Cl)C4=CC(=O)[C@@H]5C[C@H]5[C@]4(C)[C@@H]3CC[C@@]21C | -3.07% (inactive) | – |
| OC[C@H]1O[C@@H](Oc2ccc(O)cc2)[C@H](O)[C@@H](O)[C@H]1O | -3.28% (inactive) | – |
